Among all 220,000 compounds or so, about 16,000 (7.3%) were called active. About 25% were inconclusive and are not listed. Calls come from the whole dose curve; as a rule, active = well fitted inhibition curve with a large enough effect (not every such curve was filed as active); inconclusive = small, poorly fitted or top-dose-only effect, or another doubt; inactive = no such curve, though single readings can be large or run the other way. The list comes from a sample in which actives are over-represented; it also holds similar structures and randomly drawn compounds. Entries that show only a call come without a potency.
Potency is the fitted concentration of half-maximal effect.

The target of this assay is Aldehyde dehydrogenase 1A1 (Homo sapiens) (UniProt P00352). The experiment in a line: qHTS Assay for Inhibitors of Aldehyde Dehydrogenase 1 (ALDH1A1). The note with it: Purified ALDH1A1, NADH fluorescence, propionaldehyde substrate; series mostly up to 75.3 µM. A general note: qHTS replaces the single test concentration by a dilution series.
Sequence of Aldehyde dehydrogenase 1A1 (Homo sapiens) (P00352 whole entry, looked up): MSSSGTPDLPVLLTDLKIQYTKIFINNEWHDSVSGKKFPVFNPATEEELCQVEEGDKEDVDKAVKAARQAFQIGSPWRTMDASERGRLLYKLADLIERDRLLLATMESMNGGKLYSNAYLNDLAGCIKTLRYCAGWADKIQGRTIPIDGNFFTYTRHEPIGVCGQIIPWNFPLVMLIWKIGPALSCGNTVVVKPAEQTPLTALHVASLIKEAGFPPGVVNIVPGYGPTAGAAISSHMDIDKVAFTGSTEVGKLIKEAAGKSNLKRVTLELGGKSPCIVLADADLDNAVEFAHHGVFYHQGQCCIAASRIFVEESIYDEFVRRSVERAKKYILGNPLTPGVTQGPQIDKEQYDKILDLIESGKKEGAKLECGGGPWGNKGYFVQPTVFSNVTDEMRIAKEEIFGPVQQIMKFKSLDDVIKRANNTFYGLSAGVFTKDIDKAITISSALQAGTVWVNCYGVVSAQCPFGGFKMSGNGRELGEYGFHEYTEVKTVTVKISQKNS
Turning to `Cc1ccc(C(=O)c2c(NC(=O)c3ccncc3)sc3c2CCCC3)cc1`, the Potency result was “inactive”.

For the molecule `COc1cccc([C@@H]2Oc3ccc(Br)cc3C(=O)[C@H]2OC(=O)NCc2ccc3c(c2)OCO3)c1`, the Potency entry is “inactive”.

Take `S=c1[nH]nc(-c2ccc(Cl)cc2)n1CC1CCCO1` (stereo unspecified): the Potency result was “inactive”.

On to `CCOC(=O)c1ccc(Nc2cc(C)nc3nc(C)nn23)cc1`, for which the Potency result is “inactive”.

As to `COCCNc1cc(NCCOC)c([N+](=O)[O-])cc1[N+](=O)[O-]`, the Potency entry was “inactive”.

With `CCOc1cccc(/C=N/N2C(=O)CSC2=S)c1O`, the Potency is 7.08 µM (active).

`CC(C)(C)NCC(O)COc1cccc2[nH]c(=O)[nH]c12` (stereo unspecified): the Potency result is “inactive”.

With `CN(C)S(=O)(=O)c1cccc(C(=O)Nc2cccnc2)c1`, the Potency result was “inactive”.

On to `COC(=O)c1cc2n(n1)CCCNC2=O`, for which the Potency result is “inactive”.

Consider `CCOc1ccc(/C=C(/NC(=O)c2ccccc2)C(=O)NCCC(=O)O)cc1`, for which the Potency entry was “inactive”.

As for `Cc1cccc(N2CCN(c3ccc(NC(=O)/C=C\C(=O)O)cc3)CC2)c1`, the Potency is 25.1 µM (active).

`O=c1oc(-c2ccco2)nc2sc3c(c12)CCCCC3`: the Potency entry is “inactive”.

`CCC(=O)c1ccc(N2CCN(C(=O)c3cc([N+](=O)[O-])ccc3F)CC2)c(F)c1`: the Potency result was “inactive”.

For the molecule `C=CCn1c(=O)c2ccccc2n2c(SCC(=O)N3CCCc4ccccc43)nnc12`, the Potency was 4.47 µM (active).

`COc1ccc(Br)cc1C(=O)Nc1cccc(C)c1C`: the Potency entry was “inactive”.

In the case of `COc1ccc2c(c1)CCc1c(C(=O)N3CCCC3)noc1-2`, the Potency is 10 µM (active).

Take `O=C(NC1(C(F)(F)F)NC(=O)N(C2CCCCC2)C1=O)c1ccco1` (stereo unspecified): the Potency result was “inactive”.

With `Nc1[nH][nH]c(=O)c1N=Nc1ccc2c(c1)OCO2`, the Potency entry is “inactive”.

Take `COc1ccc([N+](=O)[O-])cc1NC(=O)CC1SC(=Nc2cccc(C)c2C)N(/N=C(\C)c2ccc(C)cc2)C1=O` (stereo unspecified): the Potency entry is “inactive”.

As to `COc1cc(CN(C)Cc2nc3cc(C(F)(F)F)ccc3c(=O)[nH]2)ccc1OC(F)F`, the Potency entry was “inactive”.

Take `CCN1CCN(C(=O)CN(C)S(=O)(=O)c2ccc3ccccc3c2)CC1`: the Potency result is “inactive”.

For `COCCNC(=O)CCCn1c(=O)c2ccccc2n(Cc2cccc([N+](=O)[O-])c2)c1=O`, the Potency entry was “inactive”.

Turning to `CC(C)C[C@H](NC(=O)[C@H](O)[C@H](N)Cc1ccccc1)C(=O)O`, the Potency result was “inactive”.

Consider `O=C(Cn1cnc([N+](=O)[O-])n1)NCCc1ccccc1`, for which the Potency entry was “inactive”.

For the molecule `CN1CCN(S(=O)(=O)c2cccc(C(=O)O)c2)CC1`, the Potency result was “inactive”.

On to `CCC1CCCCN1S(=O)(=O)Cc1ccccc1Cl` (stereo unspecified), for which the Potency entry was “inactive”.

For the molecule `O=C(Nc1ccccc1-c1ccccc1)c1cccs1`, the Potency entry was “inactive”.

`NNC(=O)COc1ccc(C2SCCS2)cc1`: the Potency is 3.98 µM (active).

As for `COc1ccc(CC(=O)NC(C)CCc2ccccc2)cc1` (stereo unspecified), the Potency is 2.51 µM (active).

As for `CCCCNC(=O)C(=O)c1ccccc1NC(C)=O`, the Potency result is “inactive”.

Regarding `COC(=O)CCC(=O)N1CCCC(CO)(Cc2ccccc2)C1` (stereo unspecified), the Potency entry is “inactive”.

(Values after PubChem BioAssay AID1030 (National Center for Advancing Translational Sciences (NCATS), 2008).)
